MITF TRPM1 inh – MITF TRPM1 promoter inhibition in SK-MEL-5 cells; SK-MEL-5 TRPM1 promoter luciferase, 24 h; inhibition, % at 12.5 µM; 330,000 tested, 0.83% active; AID 488899;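 active = mean inhibition across replicates of 60% or more, whatever share of single replicates reaches that level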
PAX8 inh HTS – PAX8 transcriptional activity inhibition | RMG-I TPO-luciferase reporter, SteadyGlo, 24 h | inhibition, % at 12.6 µM | 360,000 tested, 1.2% active | AID 652154;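 active = mean replicate inhibition at least 60% with every replicate also reaching 60%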;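 also: luciferase light reporting Pax8 driven TPO promoter activity; plate controls were median of neutral control wells for no effect and mitoxantrone controls for full effect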
Shn3 inh set2 – Schnurri-3 reporter inhibition in Clone20 osteoblasts | Clone20 osteoblast Shn3 3'UTR firefly luciferase, 24 h | inhibition, % at 12.5 µM | 360,000 tested, 0.52% active;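 active = mean inhibition of at least 75% with every replicate also reaching 75%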;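 also: 0% = median of neutral control wells and 100% = pilot-screen positive control compound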
ABHD5-PLIN5 inh – ABHD5-PLIN5 protein interaction inhibition; inhibition, % at 4 µM; 360,000 tested, 0.78% active; AID 602281; Split G. princeps luciferase complementation, luminescence, 4 h;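 active = inhibition above the mean inhibition across every tested compound plus 3 SD, cut at about 22% in these data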;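 also: 0% = DMSO only wells and the 100% control is not disclosed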
Target sequence (Q00G26 whole entry, looked up): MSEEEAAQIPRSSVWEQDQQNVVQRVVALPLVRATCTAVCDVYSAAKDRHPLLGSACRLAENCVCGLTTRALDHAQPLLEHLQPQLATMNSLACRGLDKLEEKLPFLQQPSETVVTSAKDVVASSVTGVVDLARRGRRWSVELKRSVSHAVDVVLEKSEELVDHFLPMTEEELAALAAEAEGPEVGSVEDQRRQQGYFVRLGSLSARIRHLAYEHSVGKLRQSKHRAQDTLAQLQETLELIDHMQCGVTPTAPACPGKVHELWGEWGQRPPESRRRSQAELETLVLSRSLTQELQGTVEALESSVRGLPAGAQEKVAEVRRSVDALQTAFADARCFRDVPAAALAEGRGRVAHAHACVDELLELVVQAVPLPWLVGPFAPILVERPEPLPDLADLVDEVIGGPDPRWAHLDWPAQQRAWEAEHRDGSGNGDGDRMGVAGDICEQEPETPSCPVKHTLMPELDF
Target sequence (Q8WTS1 whole entry, looked up): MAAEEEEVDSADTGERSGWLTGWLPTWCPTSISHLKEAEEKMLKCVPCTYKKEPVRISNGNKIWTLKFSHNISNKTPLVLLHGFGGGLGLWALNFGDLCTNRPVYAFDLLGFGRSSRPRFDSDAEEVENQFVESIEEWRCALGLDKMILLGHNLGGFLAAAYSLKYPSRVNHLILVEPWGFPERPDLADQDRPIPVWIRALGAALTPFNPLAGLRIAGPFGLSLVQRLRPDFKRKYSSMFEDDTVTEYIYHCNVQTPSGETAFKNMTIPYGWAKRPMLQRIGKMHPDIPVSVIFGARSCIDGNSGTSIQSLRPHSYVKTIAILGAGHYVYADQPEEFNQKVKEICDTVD
EWS-Fli inh – inhibitors of EWS/Fli oncoprotein transcriptional activity. A673 NR0B1-luciferase reporter, viability-normalised. AID 651661. 350,000 tested, 0.67% active. inhibition, % at 12.6 µM;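 active = mean inhibition of at least 50% after viability correction, with every replicate also passing that limit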;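 also: firefly luciferase signal divided by Alamar Blue viability fluorescence both relative to DMSO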
Peg3 promoter – Peg3 promoter activity inhibition. HeLa PEG-Prom luciferase reporter, luminescence, overnight. inhibition, % at 20 µM. 360,000 tested, 1.7% active;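 active = inhibition of at least 50% at 20 µM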
The depositor's hits bear a star; u = inconclusive; x = no result given. Compounds with a hit are over-represented: about 3% of the library has one in this group of screens.

SMILES	MITF TRPM1 inh	PAX8 inh HTS	Shn3 inh set2	ABHD5-PLIN5 inh	EWS-Fli inh	Peg3 promoter
O=C(NC(c1ccc(-c2ccccc2)cc1)c1cnccn1)C1CCN(Cc2ccc(Cl)c(Cl)c2)CC1 (stereo not drawn)	x	26.7	-5.6	-3.5	9.8	26.5
S=C(NN=Cc1ccccn1)N(Cc1ccccn1)Cc1ccccn1	74.4*	20.1	80.6	-14.5	-0.2	18.5
Cc1ccc(C(=O)c2cc([N+](=O)[O-])ccc2N2CCOCC2)cc1	-9.1	27.0	-21.4	3.8	x	51.9*
CC(C)(C)OC(=O)NCc1ccc(NC(=O)c2nc[nH]c2C(=O)NCCCCCCNC(=O)c2[nH]cnc2C(=O)Nc2ccc(CNC(=O)OC(C)(C)C)cc2)cc1	5.3	20.2	30.8	7.2	5.5	100.9*
O=C(C[C@H]1CC[C@H]2[C@@H](COC[C@@H](O)CN2CCC(F)(F)F)O1)NCc1ccc(Oc2ccccc2)cc1	x	54.9	x	x	13.2	x
O=C(NCc1ccco1)/C(=C/c1cccc(C(F)(F)F)c1)c1nc2ccccc2[nH]1	49.2	-8.3	-19.1	12.9	x	50.3*
C=CCOC(=O)C1=C(C)N=C2SCCC(=O)N2C1c1cccs1 (stereo not drawn)	-1.3	x	92.3*	-9.3	x	-0.5
CCC(=O)N1CC2(C1)CN(Cc1cccc(OC)c1)[C@@H](CO)c1[nH]c3cc(OC)ccc3c12	x	x	x	x	14.0	x
CC(=NNC(=S)N1CCN(c2ccccn2)CC1)c1nccs1	x	x	85.3*	2.5	x	24.2
COc1cc(CNC(C)(C)CO)cc(Br)c1OCc1ccccc1	-23.0	-4.4	5.8	2.4	1.8	0.0
O=C(C[C@@H]1C[C@H]2c3cc(NC(=O)Nc4ccccc4F)ccc3O[C@H]2[C@H](CO)O1)NCc1ccc(Oc2ccccc2)cc1	x	74.6*	x	x	-2.7	x
COc1ccc(NC(=O)N(C)C[C@H]2Oc3ccc(NC(=O)CCC(F)(F)F)cc3C(=O)N([C@H](C)CO)C[C@H]2C)cc1	x	-4.5	x	x	-15.1	x
NC(=S)NN=Cc1nccc2c(N)cccc12	x	-9.7	86.1*	-26.6	-5.3	-1.5
Cc1noc(C)c1NC(=O)N(C)C[C@H]1OCc2ccccc2-c2c(n(C)c3ccccc23)C(=O)N([C@H](C)CO)C[C@H]1C	x	5.4	x	x	7.5	x
C[C@@H]1CN([C@H](C)CO)C(=O)Cc2cc(NS(=O)(=O)c3cn(C)cn3)ccc2O[C@H]1CN(C)S(C)(=O)=O	x	-43.2	x	x	-13.4	x
COc1ccc(/C=C2\SC(=S)N(CCC(=O)N3CCCCC3)C2=O)cc1	12.9	2.0	-5.6	1.5	11.7	50.1*
C[C@H](CO)N1C[C@H](C)[C@H](CN(C)C)OCCCC[C@H](C)Oc2ccc(NS(=O)(=O)c3ccc(Cl)cc3)cc2C1=O	x	1.6	x	x	-7.9	x
Cc1ccc(/C=C2/C(=O)ON=C2c2ccccc2)o1	71.5*	-14.2	56.5	10.6	22.4	50.1*
O=C(OCC(=O)N1CCN(C(=O)c2ccco2)CC1)c1cc(-c2ccco2)nc2ccccc12	-0.4	x	4.7	23.9*	0.0	8.5
CC(C)CN1C(=S)SC(C)(C)C1n1oc(=O)n(-c2ccc(Cl)cc2)c1=O (stereo not drawn)	-11.2	x	17.4	-11.4	x	66.5*
C[C@H]1CN([C@@H](C)CO)C(=O)c2cc(NC(=O)Nc3ccc4c(c3)OCO4)ccc2O[C@H]1CN(C)C(=O)Nc1ccccc1	x	10.1	x	x	-6.4	x
C[C@@H]1CN([C@@H](C)CO)S(=O)(=O)c2ccc(C#CCN(C)C)cc2O[C@H]1CN(C)C(=O)CC1CC1	x	8.7	x	x	0.1	x
CCc1nnc(SCC(=O)NC2CCCCC2)nc1CC	5.5	x	-38.1	4.5	x	76.5*
CCS(=O)(=O)N1Cc2ccccc2CC1C(=O)Nc1nnc(SCc2c(Cl)cccc2Cl)s1 (stereo not drawn)	1.1	113.3*	-2.5	3.1	0.5	-2.4
COc1ccc(/C=C/c2ccc3ccccc3[n+]2C)cc1OC	-23.6	x	92.1*	8.3	x	-93.1
SMILES	MITF TRPM1 inh	PAX8 inh HTS	Shn3 inh set2	ABHD5-PLIN5 inh	EWS-Fli inh	Peg3 promoter
COc1ccc(CN(C)C[C@H]2Oc3ccc(NC(=O)Nc4ccc5c(c4)OCO5)cc3CC(=O)N([C@@H](C)CO)C[C@@H]2C)cc1	x	-5.0	x	x	-2.4	x
CCOc1ccc(-c2cnc3ccccc3n2)cc1	43.0	31.6	60.7	-3.6	77.3*	28.4
CC1CCN(Cc2c(C(=O)N/N=C/c3cc(Br)ccc3O)nnn2-c2nonc2N)CC1	64.7*	u	u	-1.1	29.4	73.8*
C[C@H]1CN([C@@H](C)CO)S(=O)(=O)c2ccc(-c3cccnc3)cc2O[C@@H]1CN(C)C	x	x	x	x	-10.7	x
O=C(COC(=O)c1ccccc1C(=O)c1ccc(Cl)c([N+](=O)[O-])c1)NC1CCCCCC1	99.8*	15.2	26.1	2.5	x	104.3*
Cc1noc(C)c1NC(=O)N1C[C@@H](O)COC[C@@H]2O[C@H](CC(=O)NCC3CC3)CC[C@H]21	x	22.5	x	x	3.3	x
COc1ccc(N(C)S(=O)(=O)c2cccc(C(=O)OCC(=O)c3c(N)n(C)c(=O)n(C)c3=O)c2)cc1	-0.6	10.5	25.2	-2.8	1.4	54.7*
CCOc1ccc(OCC(=O)N(CCC2=CCCCC2)c2c(N)n(Cc3ccccc3)c(=O)[nH]c2=O)cc1	76.8*	-9.3	81.7	-5.0	39.3	82.7*
C[C@@H]1CN([C@H](C)CO)C(=O)c2cccc(NC(=O)NC3CCCCC3)c2O[C@@H]1CN(C)S(=O)(=O)c1cn(C)cn1	x	x	x	x	-4.3	x
CCCNC(=O)C[C@H]1CC[C@H]2[C@@H](COC[C@H](O)CN2Cc2ccc(Cl)c(Cl)c2)O1	x	-5.2	x	x	-8.8	x
O=S(=O)(Nc1ccccc1Br)c1cccc2cccnc12	x	3.6	-1.4	-6.4	-26.5	24.5
CC(C)c1cn(CC[C@H]2CC[C@@H](NC(=O)C3CCCC3)[C@H](CO)O2)nn1	x	10.8	x	x	-3.5	x
O=C(Cc1n[nH]c(=O)[nH]c1=O)N/N=C/c1c(O)ccc2ccccc12	-13.3	11.5	-23.1	1.2	1.2	17.6
CO[C@@H]1CN(C)C(=O)c2ccc(NC(=O)Nc3c(C)noc3C)cc2OC[C@H](C)N(CCC(F)(F)F)C[C@H]1C	x	-7.7	x	x	3.6	x
CO[C@@H]1CN(C)C(=O)c2ccc(NC(=O)Nc3ccccc3F)cc2OC[C@H](C)N(C(C)=O)C[C@@H]1C	x	14.1	x	x	-3.3	x
NC(=O)C1CCN(c2ncnc3c2c(-c2ccccc2)cn3-c2ccccc2)CC1	-5.2	6.2	-10.5	4.4	8.4	61.5*
CC(C)NC1=C(Cl)C(=O)c2ccccc2C1=O	79.8*	x	-3.7	-26.1	x	-36.0
C[C@@H]1CN([C@H](C)CO)C(=O)c2cc(NC(=O)CCC(F)(F)F)ccc2O[C@@H](C)CCCCO[C@@H]1CN(C)Cc1ccncc1	x	1.1	x	x	4.6	x
O=C(Nc1nc2cc3c(cc2s1)OCCO3)c1ccncc1	-59.8	-136.3	-51.9	-3.5	-47.5	-310.6
C[C@@H]1CCCCO[C@H](CN(C)C(=O)Nc2ccc(C(F)(F)F)cc2)[C@H](C)CN([C@@H](C)CO)C(=O)c2cc(NS(=O)(=O)c3ccc(F)cc3)ccc2O1	x	68.3*	x	x	14.9	x

Source: PubChem (several laboratories)
